Data reported in PubChem BioAssay AID540296 (Southern Research Specialized Biocontainment Screening …, 2011).
Potency and affinity values are given separately. Calls of active or inactive are those of the source. Where a call stands in place of a potency, no number is given. How the calls were made is not given here.

Test: MDCK cell cytotoxicity, dose response, cytotoxicity control (AID 540296)

Structure (SMILES)	outcome
Cc1ccc(N2C(=O)C(CC(=O)Nc3cccc(F)c3)N(C3CC3)C2=O)cc1 (configuration not stated)	inactive
CN(C)c1cccc2c(C=C(C#N)C#N)ccc(N(C)C)c12	inactive
